CHO-K1 Ca antag = counter-screen for M1 antagonists: effect in parental CHO-K1 cells | ATP-induced calcium, Fluo-8 fluorescence | hit rate 0.6% among 360,000 | inhibition, % at 3 µM;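 active = inhibition above a per-plate cutoff, the plate's mean sample inhibition plus 3 SD, cut at about 24% in these data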
M1 PAM parental = nonselective calcium activators in parental CHO-K1 cells, primary screen, counter-screen for M1 PAM project, cell-based, Fluo-8 calcium fluorescence, full deck, 1536-well. ATP EC20; 0% at ATP EC20, 100% at ATP max. hit rate 0.02% among 360,000. activation, % at 3 µM. AID 602247, 2012;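 active = activation above the run cutoff, the mean activation of all test compounds plus 3 SD, cut at about 40% in these data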;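 note: peak over basal fluorescence ratio in a 140 s read after ATP addition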
M1 PAM = human M1 muscarinic receptor positive allosteric modulators, primary screen, CHO-K1 cells, Fluo-8 calcium fluorescence, 1536-well | CHO-K1 hM1, ACh EC20; 0% = ACh EC20, 100% = maximal ACh | activation, % at 3 µM | hit rate 0.088% among 360,000 | Muscarinic acetylcholine receptor M1 (Homo sapiens), P11229; in the data active = activation above about 19%, passing the limit was not always enough
Target sequence (P11229 whole entry, looked up): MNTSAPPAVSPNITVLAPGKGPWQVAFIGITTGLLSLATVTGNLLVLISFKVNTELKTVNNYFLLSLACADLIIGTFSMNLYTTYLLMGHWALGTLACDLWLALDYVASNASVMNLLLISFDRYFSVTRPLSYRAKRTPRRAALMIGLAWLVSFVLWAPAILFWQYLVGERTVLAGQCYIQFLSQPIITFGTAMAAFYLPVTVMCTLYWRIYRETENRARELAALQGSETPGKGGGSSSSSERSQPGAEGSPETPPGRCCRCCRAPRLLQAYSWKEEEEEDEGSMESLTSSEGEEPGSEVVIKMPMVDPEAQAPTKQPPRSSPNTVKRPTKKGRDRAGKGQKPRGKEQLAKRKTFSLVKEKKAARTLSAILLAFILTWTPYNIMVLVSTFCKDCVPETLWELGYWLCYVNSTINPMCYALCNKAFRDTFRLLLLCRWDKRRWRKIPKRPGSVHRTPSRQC
CHO-K1 Ca ag = counter-screen for M1 agonists: effect in parental CHO-K1 cells. hit rate 0.48% among 360,000. activation, % at 3 µM. Fluo-8 calcium fluorescence; scaled to maximal ATP response, vehicle zero; in the data active = activation above about 15%;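 note: untransfected CHO-K1 host cells lacking M1 receptor as counterscreen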
M1 antag = human M1 muscarinic receptor antagonists, primary screen, CHO-K1 cells, Fluo-8 calcium fluorescence, 1536-well; Muscarinic acetylcholine receptor M1 (Homo sapiens), P11229; hit rate 1.3% among 360,000; inhibition, % at 3 µM; CHO-K1 hM1, ACh EC80 antagonist;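 active = percent inhibition above its own plate's cutoff, namely the mean of that plate's compound wells plus 3 SD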;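 note: peak over basal fluorescence ratio during 140 s after agonist addition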
CHRM1 agonist = human M1 muscarinic receptor agonists, primary screen, Fluo-8 calcium fluorescence, CHO-K1 cells, HTS | Muscarinic acetylcholine receptor M1 (Homo sapiens), P11229 | CHO-K1 hM1, agonist mode; 0% DMSO, 100% acetylcholine EC100 | activation, % at 3 µM | hit rate 0.33% among 360,000;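 active = activation above the run's mean compound activation plus 3 SD, cut at about 16% in these data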;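 note: peak over basal fluorescence ratio within a 140 s kinetic read after compound addition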
Hits are given with their value; n = inactive; ! = a repeat was not active. Rows were chosen to be rich in hits. Some 2.4% of all compounds tested hit in one or more screens of this group.

SMILES	CHO-K1 Ca antag	M1 PAM parental	M1 PAM	CHO-K1 Ca ag	M1 antag	CHRM1 agonist
COC(=O)c1ccccc1NC(=O)CN1CCN(C(=O)c2ccco2)CC1	n	n	n	n	n	n
CCOC(=O)C1CCCN(CCC(=O)Nc2cccc(Cl)c2C)C1 (stereo unspecified)	n	n	n	n	n	22
N#C/C(=N\Nc1ccc(Cl)cc1)C(=O)c1ccccc1	31	n	n	n	n	n
COc1ccc(-n2nnnc2C(c2cccc3ccccc23)N2CCN(C/C=C/c3ccccc3)CC2)cc1 (stereo unspecified)	n	n	n	n	n	n
CSc1ccc(Cc2ccc(Cl)cc2Cl)nn1	n	n	n	n	n	n
CCOCCN(C(=O)c1ccccc1Cl)c1cccc(C)c1C	n	n	n	n	n	n
CC1Cc2ccccc2N1C(=O)CN1CCCCC1 (stereo unspecified)	n	n	n	n	n	n
Cc1cc(NS(=O)(=O)c2ccc(OCCNS(C)(=O)=O)cc2)no1	n	n	n	n	n	n
CC(CN1CCCCC1)OC(=O)c1cccc(F)c1 (stereo unspecified)	n	n	n	n	n	n
CCCCC#Cc1cncc(C(=O)NN)c1	n	n	n	19	n	n
Cc1ccc(C(C(=O)NC2CCCC2)N(Cc2ccc3c(c2)OCO3)C(=O)c2snc(C(N)=O)c2N)cc1 (stereo unspecified)	n	n	n	n	24.3	n
Cc1ccc(C(=O)Nc2cc(C)nn2CCC#N)cc1	n	n	n	n	n	n
COc1ccc(CNCCC(c2ccc(OC)cc2)c2ccccc2OC)cc1 (stereo unspecified)	n	n	n	n	n	n
CCN=C1SC(CC(=O)Nc2ccccc2)C(=O)N1CC (stereo unspecified)	n	n	n	n	29!	n
O=C(C1=C(O)C(=O)N(CCCN2CCOCC2)C1c1ccccn1)c1cc2ccccc2o1 (stereo unspecified)	n	n	n	n	n	n
CCOC(=O)C1CCN(c2ncnc3c2[nH]c2cccc(OC)c23)CC1	n	n	n	n	n	n
CCc1ccc2c(c1)Sc1ccccc1CC2N1CCN(C)CC1 (stereo unspecified)	n	n	n	n	52.5	n
Cc1ccc(CNC(=O)[C@H](Cc2ccccc2)NC(=O)C2CCNCC2)cc1	31	n	n	n	n	n
Cc1ccc(S(=O)(=O)NC(=O)C2(C)CCN2C(=O)C2(c3ccc(Cl)cc3)CC2)nc1 (stereo unspecified)	n	n	n	n	n	n
CC1CCC(C(C)C)C(OC(=O)CSc2nccc(=O)[nH]2)C1 (stereo unspecified)	n	n	n	n	n	n
CN(C)CCCC1Sc2ccccc2Sc2ccccc21 (stereo unspecified)	n	n	n	n	76	n
CC(=O)c1ccc(N2CCN(CC(O)COC(c3ccccc3)c3ccccc3C)CC2)cc1 (stereo unspecified)	n	n	n	n	101	n
C=CCNC(=O)c1c(N)n(-c2ccc3c(c2)OCO3)c2nc3ccccc3nc12	n	n	n	n	69.4	n
CCN(CC)Cc1oc(CO)cc(=O)c1O	n	n	n	n	n	n
Cc1ccc(C(=O)N/C(=C/c2cccnc2)C(=O)N2CCCCCC2)cc1	47	n	n	n	n	n
SMILES	CHO-K1 Ca antag	M1 PAM parental	M1 PAM	CHO-K1 Ca ag	M1 antag	CHRM1 agonist
COc1cccc(-n2c(=S)sc3c(=O)n(-c4ccccc4OC)c(=S)[nH]c32)c1	n	n	n	n	n	n
O=[N+]([O-])c1ccc(N2CCN(c3ccc([N+](=O)[O-])cc3CO)CC2)c(CO)c1	n	n	n	18	n	n
CCCCn1c(=O)[nH]c2nc3cc(N)ccc3nc2c1=O	n	n	n	24	n	25
CCC(C)c1ccc(C(C)NC(=S)NCc2ccc(F)cc2)cc1 (stereo unspecified)	n	n	n	n	34.4	n
Nc1c(C(=O)NCC2CCCO2)c2nc3ccccc3nc2n1-c1ccccc1 (stereo unspecified)	n	n	n	n	28.4	n
C=CCN(c1ccccc1OC)S(=O)(=O)c1cccc(C(=O)OCC(=O)c2c(N)n(C)c(=O)n(C)c2=O)c1	n	n	n	n	31.4	n
O=C(COC(=O)C1CC2CCCC(C1)C2=O)Nc1nc(-c2ccc(F)c(F)c2)cs1 (stereo unspecified)	n	n	n	n	n	n
COc1ccccc1C1C(C(=O)c2cc3ccccc3o2)=C(O)C(=O)N1CCN(C)C (stereo unspecified)	n	n	n	n	n	n
CC(=O)Nc1ccc(S(=O)(=O)NCC(=O)OCC(=O)NNC(=O)c2ccccc2)cc1	n	n	n	n	n	n
CCCCCCC(C)OC(=O)Nc1cccc2ccccc12 (stereo unspecified)	n	n	n	n	n	n
O=C(N/N=C/C=C/c1ccccc1[N+](=O)[O-])c1ccncc1	n	n	n	n	n	n
NC(=O)CSc1nc2ccccc2n1Cc1ccccc1	n	n	n	22.5	n	n
Cc1cc(C)c(NC(=O)CSc2nc3c(c(=O)n2C)SC(C)C3)c(C)c1 (stereo unspecified)	n	n	n	n	n	n
O=C(COC(=O)c1cc(=O)[nH]c2ccccc12)c1cccs1	30	n	n	n	n	n
COc1ccc(CNC(=S)Nc2ccc(Br)cc2)cc1	n	n	n	n	n	n
CCCCSc1nc2[nH]ncc2c(=O)[nH]1	n	n	n	n	n	n
CC(C)CC(=O)CC1(O)C(=O)Nc2ccccc21 (stereo unspecified)	n	n	n	n	n	n
COc1ccccc1OCC(=O)OCC(=O)Nc1sccc1C(N)=O	n	n	n	n	n	n
CCOC(=O)c1cn(Cc2ccccc2)c2cc(C)nn2c1=O	n	n	n	n	n	n
CC(=O)c1ccc(NC(=S)NC(NC(=O)c2ccco2)C(Cl)(Cl)Cl)cc1 (stereo unspecified)	n	n	n	n	n	17
O=C(Nc1ccccc1-c1ccccc1)NC1CC2CCCC(C1)N2Cc1ccc(F)cc1 (stereo unspecified)	n	n	n	n	98	n
O=C1CCCN1CCCNCC(=O)N1c2ccccc2Sc2ccccc21	n	n	n	n	76.5	n
CC(c1ccccc1C(O)(c1ccccc1)c1ccccc1)N(C)C (stereo unspecified)	n	n	n	23	n	n
O=C1C(=O)N(CCCN2CCOCC2)C(c2ccc(Cl)cc2)/C1=C(/O)c1ccc(F)cc1 (stereo unspecified)	n	n	n	n	n	n
O=C1N/C(=C/c2ccc(N3CCOCC3)o2)C(=O)N1c1cccc(Cl)c1	29	n	n	n	n	n

Screening results deposited in PubChem BioAssay by The Scripps Research Institute Molecular Screening Center.
